# In all, about 190,000 compounds went through this assay and about 1,900 (1%) were called active.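 How the source made its calls: active means percentage of spot-positive cells more than 3 SD above its plate mean, without a fluorescence outlier flag or 80% toxicity; inconclusive means no clear call, values can overlap the other calls; inactive means the rest.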 Many of the other results were omitted from the sample, so actives are more common in it than they were.
# Test: GFP-LC3 puncta formation changes – imaging, high-content, MEF GFP-LC3, primary screen (AID 463193);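 on % cells with GFP-LC3 spots: spot-positive cell cutoff set from DMSO-treated cells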;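 on toxicity: cell loss after 18 h compound exposure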
# Conditions: autophagy, at 10 µM; % cells with GFP-LC3 spots: stronger effect = higher value; toxicity: measured here: cell loss, nuclei count
SMILES,% cells with GFP-LC3 spots,toxicity
CCc1nnc(NS(=O)(=O)c2ccc(NS(=O)(=O)c3ccccc3)cc2)s1,1.63% (inactive),20.8%
O=C(O)CC(Cc1ccccc1)C(=O)Nc1ccc([N+](=O)[O-])cc1 (centres undefined),1.42% (inactive),-2.46%
O=C(CSc1ncnc2c1nnn2Cc1ccc(F)cc1)NC1CCCC1,19.5% (inactive),3.4%
CSc1nc(N)c(C#N)c(-c2ccccc2Cl)c1C#N,1.32% (inactive),7.01%
Cn1c(SCC(=O)N2CCCc3ccccc32)nc2ccccc2c1=O,11.1% (active),28.2%
CC(=O)NC1=NN(C(C)=O)C(C)(c2ccc(C)cc2)S1 (centres undefined),4% (inactive),-6.62%
CCO[C@@H]1OC(C(N)=O)=C[C@H](c2ccc(Br)cc2)[C@H]1CCCO,18.2% (inactive),10.9%
Cc1ccc(OCc2n[nH]c(=S)n2-c2ccccc2)cc1,4.42% (inactive),-18.6%
CCC(CC)NC(=O)CSc1nnc(-c2c[nH]c3ccccc23)o1,15.7% (inactive),28.2%
CCN1C(=O)/C(=C\N2CCN(c3ccccc3)CC2)SC1=S,1.26% (inactive),-4.66%
CCOC(=O)c1sc(NC(=O)CSc2nc(O)c(Cc3ccccc3)c(=O)[nH]2)nc1C,4.28% (inactive),-1.5%
Cc1cc(C)c2[nH]c(=O)c(C(c3nnnn3Cc3ccc4c(c3)OCO4)N3CCCC3)cc2c1 (centres undefined),21.2% (inactive),8.95%
O=Cc1cn(Cc2ccccc2)nc1-c1cccnc1,0.945% (inactive),1.14%
CCc1cccc(NC(=O)CCC(=O)O)c1,4.04% (inactive),8.61%
CCOC(=O)C1CCCN(C(=O)c2cncc(Br)c2)C1 (centres undefined),9.51% (inactive),4.79%
Cc1cccc(COc2ccccc2/C=N/Nc2ccc([N+](=O)[O-])cc2)c1,1.93% (inactive),8.3%
CCOC(=O)C1CCCN(C(=O)C2CCN(c3nnc(-n4cccc4)s3)CC2)C1 (centres undefined),15.3% (active),6.19%
COc1ccc(-n2ncc3c(N4CCc5ccccc54)ncnc32)cc1,10.6% (active),12.2%
CCN1CCN(CC(=O)Nc2sc3c(c2C#N)CCC3)CC1,2.15% (inactive),4.77%
Cc1ccc(-n2cc(CN(C)Cc3nccn3C)c(-c3cccc(C)c3)n2)cc1,1% (inactive),-0.155%
Cc1nn(CC(=O)Nc2ccc(N(C)C)cc2)c(C)c1[N+](=O)[O-],8.73% (inactive),-12.8%

SMILES,% cells with GFP-LC3 spots,toxicity
O=C(O)CSCC(=O)Nc1cccc(C(F)(F)F)c1,6.64% (inactive),0%
CN(C)C(=O)c1nc2ccc(Cl)cn2c1CN1CCN(c2ncccn2)CC1,2.1% (inactive),-12.9%
O=c1cc(-c2ccccc2)[nH]c2cc(F)ccc12,3.89% (inactive),-7.91%
O=C(CSc1nc2[nH]ncc2c(=O)n1-c1ccccc1)N1CCCc2ccccc21,6.24% (inactive),17.2%
CCN(CC)C(=O)CSc1nnc(C2CCCCC2)o1,4.79% (inactive),-0.426%
CCOc1cc(NC(=O)c2ccccn2)c(OCC)cc1NC(=O)c1ccc(OC)cc1,2.17% (inactive),23.7%
Cc1nc2ccccc2cc1O,1.86% (inactive),-9.74%
COc1cccc2cc(S(=O)(=O)c3ccc(C)cc3)/c(=N/NS(=O)(=O)c3ccc(C)cc3)oc12,5.62% (inactive),3.69%
Cc1ccc2nc(-c3ccccn3)cc(C(=O)Nc3ccc4c(c3)OCO4)c2c1,4.19% (inactive),13.2%
CCn1c(=O)cc(OCC(=O)NCCCN2CCN(c3cccc(Cl)c3)CC2)c2ccccc21,14.4% (active),23.1%
CC(=O)NC1=NN(C(C)=O)C(C)(CCS(=O)(=O)c2ccc(Cl)c(Cl)c2)S1 (centres undefined),9.23% (inactive),11.3%
CC/C(=N/Nc1ccccc1)c1cnnc(SC)n1,1.72% (inactive),-12.6%
COc1cccc2sc(NNC(=O)c3nc4ccccc4s3)nc12,8.59% (inactive),0.117%
O=C(Nc1ccccc1C(=O)N1CCOCC1)c1ccc(Cl)cc1,1.74% (inactive),11.5%
COc1ccc(NC(=O)C(=O)NCC(=O)Nc2cccc(C(F)(F)F)c2)cc1,8.9% (active),11.1%
Cc1cccc2cc3c(N)c(C(=O)N4CCCc5ccccc54)sc3nc12,34.9% (active),33.8%
CC(Oc1ccc(F)cc1F)C(=O)/C=C/N(C)C (centres undefined),6.77% (inactive),7.51%
CC(=O)NC1=NN(C(C)=O)C(C)(c2ccc(Cl)s2)S1 (centres undefined),21.9% (active),54.1%
CCCOc1ccc(N/C=C/C(=O)C(C)(C)C)cc1,0.722% (inactive),-6.8%
CCCCN(CC)C(=O)c1ccccc1Oc1ccccc1,7.48% (inactive),-0.889%
O=C(/C=C/c1ccc(Cl)cc1)Nc1ccc(Br)cn1,20.4% (inactive),30.5%

SMILES,% cells with GFP-LC3 spots,toxicity
COc1ccc(Oc2coc3cc(OC(=O)c4cncc(Br)c4)ccc3c2=O)cc1,25.7% (active),-11.8%
Cc1cnc(C(=O)OCC(=O)NCCCc2ccccc2)cn1,19.9% (inactive),14.4%
CCCCCC1CCC(c2nnc(SCC(C)=O)o2)CC1 (centres undefined),10.7% (active),-6.19%
Cc1ccc(NC(=O)CN2CCCCC2)c2c1CC(C)(C)O2,4.85% (inactive),-23.6%
O=C(CSc1nc2ccccc2[nH]1)c1cccs1,0.463% (inactive),5.37%
Cc1ccc(C2CC(c3cccc(C)c3)n3nc(N)nc3N2)cc1 (centres undefined),4.2% (inactive),10.4%
O=C(/C=C/c1ccc(F)cc1)Nc1cccc(S(=O)(=O)Nc2cccc(C(F)(F)F)c2)c1,3.21% (inactive),11.4%
CCN1C(=O)/C(=C2/Sc3ccc(OC)cc3N2C)SC1=Nc1ccc(C)cc1,24.8% (active),-15%
Clc1cc(-c2ccc(/C=N/n3cnnc3)o2)ccc1Br,8.69% (inactive),20.9%
CC1Cc2ccccc2N1C1=CC(=O)CC(C)(C)C1 (centres undefined),2.88% (inactive),3.93%
CCOC(=O)C1CCN(C(c2cc3cc(C)cc(C)c3[nH]c2=O)c2nnnn2C2CCCCC2)CC1 (centres undefined),19.2% (active),24.2%
CCN(CC)S(=O)(=O)c1ccc(Cl)c(C(=O)NC(C)C(c2cccs2)N2CCCC2)c1 (centres undefined),1.61% (inactive),7.32%
Cc1ccc(S(=O)(=O)NCCN2CCOCC2)cc1C,1.8% (inactive),15.4%
O=C(O)COc1ccc(/C=N/O)cc1Br,17% (inactive),9.84%
CCOC12CC(C)(C)CC(C)(CC3=C1C(=O)CC(C)(C)C3)C2 (centres undefined),4.26% (inactive),3.51%
Cc1ccc(NC(=O)C(=O)NCc2ccc(/C=N/NC(=O)c3c(C)nc4cc(C)ccn34)o2)cc1,7.6% (inactive),-9.46%
Cc1ccc(Nc2nnc(SCc3ccccc3)s2)cc1,12.4% (inactive),-2.65%
CCCCN(CC(=O)NC(C)(C)C)C(=O)C(=O)Nc1ccc2c(c1)OCCO2,0.957% (inactive),5.19%
CC(=O)C1(C)N(O)C(C)(C)C(c2cccs2)=[N+]1[O-] (centres undefined),3.17% (inactive),-3.76%
COc1ccc(N2CCN(C(=O)CNS(=O)(=O)c3ccc(C)c(C)c3)CC2)cc1,0.151% (inactive),-10.1%
CCC(=O)/C=C1\Sc2ccccc2N1CC,7.46% (inactive),-11.3%

SMILES,% cells with GFP-LC3 spots,toxicity
C(=N\N1CCN(c2ccccn2)CC1)/C1=C(N2CCOCC2)C(=C/c2ccccc2)/CC1,21.9% (inactive),10.4%
Oc1ccc(-c2csc(Nc3cccnc3)n2)cc1,7.75% (inactive),-0.924%
COc1cc(CNc2ncn[nH]2)ccc1OCc1ccccc1C,0.305% (inactive),8.6%
CCOc1cc(NC(=O)c2cnccn2)c(OCC)cc1NC(=O)c1ccc(C)cc1,16.1% (active),-0.236%
COC(=O)c1ccccc1NC(=O)c1cncc(Br)c1,6.11% (inactive),-8.54%
CNS(=O)(=O)c1ccc(NC(=O)C2CC(=O)N(c3ccc(Cl)cc3)C2)cc1 (centres undefined),8.63% (inactive),-13.2%
CC(C)(C)NC(=O)NC(=O)CN1CCC(Cc2ccccc2)CC1,8.11% (active),52.4%
COc1ccc(CN2CN(C3CCCC3)CSC2=S)cc1,6.4% (inactive),-8.41%
COC(=O)N/N=C/c1ccc(/C=N/NC(=O)OC)cc1,0.31% (inactive),-3.93%
O=C(NC(Nc1nc2ccc([N+](=O)[O-])cc2s1)(C(F)(F)F)C(F)(F)F)c1ccccc1,31.8% (active),57.9%
C/C(=N\NC(=O)c1cc2c(s1)CCC(C)C2)c1cccnc1 (centres undefined),17.7% (inactive),-0.909%
CCOCCCNC(=O)C(NC(=O)c1ccc(=O)[nH]c1)c1ccc(C)cc1 (centres undefined),3.93% (inactive),-0.266%
CN(C)CCNC(=O)Cc1ccc([N+](=O)[O-])cc1,4.19% (inactive),2.43%
O=C1/C(=C\c2ccsc2)NC(=S)N1c1ccccc1,0.432% (inactive),4.12%
CN(c1ccccc1)S(=O)(=O)c1cc(C(=O)OCC(=O)N2CCN(C(=O)c3ccco3)CC2)ccc1Cl,11.3% (active),-3.57%
O=C(CN(c1ccccc1)S(=O)(=O)c1ccc(Cl)cc1)Nc1ccccc1C(=O)N1CCCC1,9.32% (inactive),0.638%
N=c1c2c(-c3ccccc3)c(-c3ccccc3)n(Cc3ccccc3)c2ncn1CCCO,32% (active),9.38%
Cc1ccc(NC(=O)CN(C)Cc2ccc(F)cc2)c([N+](=O)[O-])c1,5.2% (inactive),3.98%
Cc1ccc(SC(C)C(=O)NCc2ccc(F)cc2)cc1 (centres undefined),0.143% (inactive),-15%
